Results as given in ChEMBL document CHEMBL4513216, “Probing the Open Global Health Chemical Diversity Library for Multistage-Active Starting Points for Next-Generation Antimalarials” (ACS Infect Dis, 2020).
About 8,600 (12%) of roughly 69,000 compounds showed an effect of 50% or more. The list comes from a sample in which strong results are over-represented; it also holds similar structures and randomly drawn compounds.

These compounds were tested on Plasmodium berghei (assay: Screen against P. berghei liver stage (PbLuc), transformed with Luciferase, at 10uM). Conditions: tested at 10 uM.
Assay type: functional, HepG2

Row | SMILES | INHIBITION [%]
1 | O=C(CC1CC1)N[C@@H]1CN(Cc2ccc(F)cc2)C[C@@H]2CCCO[C@@H]21 | -6.23
2 | Cc1csc(CNC(=O)CCCc2cccs2)n1 | 3.48
3 | COCCN(Cc1sccc1C)Cc1nccn1CCOC | 16.9
4 | CCN1CCC2(CCC(=O)N2Cc2cccc(C)n2)CC1 | -6.77
5 | COCc1nc(CNC2CCC3(CCNCC3)CC2)no1 | 12.1
6 | Cc1c(C(=O)N2CCCC(n3nnc4cc(F)ccc43)C2)cnn1C (stereo not given) | 2.71
7 | CC/C=C(\C)CN1CCC(CNC(=O)c2ccc(=O)[nH]c2)CC1 | -24.7
8 | CSc1nsc(NC(=O)N2CCc3ccccc3C2)n1 | 16.5
9 | O=S(=O)(c1ccccc1)N1CCC2(CCCN2Cc2cccnc2)C1 (stereo not given) | 55.5
10 | CN(C)C(=O)c1n[nH]c2c1CN(Cc1nccs1)CC2 | 88
11 | COC1CCN(C(=O)c2ccccc2NCc2cccnc2)CC1 | -30
12 | O=C(O)CN(C(=O)c1ccccc1)[C@H]1C[C@H]2CCOC[C@H]2C1 | -6.53
13 | Cc1c(NC(=O)CN(C)S(C)(=O)=O)cccc1OC1CCCC1 | -28.2
14 | CCCS(=O)(=O)NC1CCc2c(ccc(=O)n2CC2CC2)C1 (stereo not given) | 43.9
15 | CC(=O)N1CC(=O)N(c2cnn(C)c2)CC12CCN(Cc1ccco1)C2 (stereo not given) | 29.7
16 | Cc1cccc(NC(=O)N2CCCn3cnc(CN4CCCC4)c3C2)c1 | 15.1
17 | CCCC(=O)NC(C(=O)OC)c1cc(F)ccc1F (stereo not given) | -14
18 | CNC(=O)CN1CCCC12CCN(C(=O)c1ccsc1)CC2 | -0.937
19 | CCS(=O)(=O)N1CCC2(CC1)c1ncc(-c3cccnc3)n1CCN2C | 24.9
20 | NC(=O)C1(c2cnccn2)CCCN1C(=O)Cc1ccsc1 (stereo not given) | 12.84
21 | Cc1nc(CN2CCCCC2CCc2ccc(O)cc2)co1 (stereo not given) | 12.6
22 | c1cn(-c2cnc(C3CCCNC3)cn2)cn1 (stereo not given) | 24.4

Row | SMILES | INHIBITION [%]
23 | CS(=O)(=O)c1cnc(N2CCCC2)nc1C1CCN(C(=O)C2CC2)CC1 | -15.7
24 | O=C(c1cccs1)N1CCc2ncc(Cn3cncn3)n2CC1 | 22.9
25 | CCc1nnc2n1CCN(Cc1ccc3c(c1)OCCO3)C2 | 18.9
26 | Cn1cncc1CN1CCOC(Cc2ccccc2)C1 (stereo not given) | -54.1
27 | N#Cc1cccc(NC(=O)N2CCC3(CCC(=O)N(C4CC4)C3)CC2)c1 | 19.5
28 | CC(NCc1ccsc1)c1ccc(OCc2nccn2C)cc1 (stereo not given) | 69.5
29 | O=S(=O)(c1cccnc1)N1C[C@H]2CC[C@@H](C1)N(Cc1ccccc1)C2 | 18.6
30 | Cc1cc(C(O)CCNC(=O)c2ccc(Cl)s2)c(C)o1 (stereo not given) | -1.04
31 | CC(C)N1CC[C@@H]2[C@H](COCC3CC3)CN(C)C(=O)[C@@H]2CC1 | 10.5
32 | CNc1nc(CNC(=O)Nc2cccc(CC(F)(F)F)c2)cs1 | 7.5
33 | O=C(c1cscn1)N1CCC2(CCN(Cc3nccs3)CC2)CC1 | 35.7
34 | Cc1ccc(CN(CC(=O)NC2CCOCC2)c2ccc(F)cc2)o1 | 67.8
35 | Cn1cc(CNC2CCc3c(ccc(=O)n3C)C2)cn1 (stereo not given) | 18.6
36 | CN1CCCN(c2nccc(-c3c[nH]c4ccc(Br)cc34)n2)CC1 | 41.2
37 | CC(C(=O)Nc1ccon1)n1ccc(C(F)(F)F)n1 (stereo not given) | 15.1
38 | COC(=O)c1cccc(C2CNCCN2C(C)=O)c1 (stereo not given) | 24.99
39 | Cc1n[nH]c(C)c1CN1CCC(c2cc(C(C)C)n[nH]2)CC1 | 13.9
40 | Clc1cccc(-n2cnnn2)c1N1CCCCC1 | 67.3
41 | CCS(=O)(=O)N1CCc2ccc(NC(=O)Nc3cccc(C)c3)cc21 | 85
42 | CC(C)=CCN1CCN(Cc2cc(C)c(O)c(C)c2)CC1CCO (stereo not given) | 51.3
43 | OCCN1CCC(F)(F)C2(CCN(c3cnccn3)C2)C1 (stereo not given) | 16.6
44 | COc1cccc(C(=O)NC(CC(=O)O)c2cccs2)c1OC (stereo not given) | -7.31

Row | SMILES | INHIBITION [%]
45 | O=C([C@@H]1CCS(=O)(=O)[C@@H]2CN(c3ncccn3)C[C@@H]21)N1CCOCC1 | 23.1
46 | Cc1nc2cc(C(=O)N3C[C@@H](C(=O)O)[C@H](C4CC4)C3)ccc2[nH]1 | 29.8
47 | Cc1ncsc1C(=O)N(Cc1ccccn1)C1CC1 | -2.95
48 | CC(C)(C)CC(NC(=O)N1CCC(C(N)=O)CC1)C(F)(F)F (stereo not given) | -50.7
49 | Cc1cc(C(=O)N2CCCN(c3nccs3)CC2)c(C)n1C(C)C | -26.3
50 | CC(C)OCCC(=O)N1CCN(CC(O)c2ccccc2)CC1 (stereo not given) | -12.5
51 | CSCC[C@@H]1CN2CCC[C@H]2CN1Cc1coc2ccc(C)cc2c1=O | 40.09
52 | COc1ccccc1NC(=O)N(CCO)Cc1ccsc1 | 77.6
53 | CN1CCC(CNC(=O)c2ccc3cccc(Cl)c3n2)C1 (stereo not given) | 9.4
54 | CO[C@H]1CC[C@H]2[C@H]1OCCN2C(=O)c1ccc(C)nc1 | -6.39
55 | O=C(c1cccs1)N1CCCC2(COCCN(c3cccnc3)C2)C1 (stereo not given) | 67.2
56 | CCOC(C)c1nccn1Cc1noc(CC)n1 (stereo not given) | 8.41
57 | Cn1c(C2CC2)nc2cc(NC(=O)C3CC=CC3)ccc21 | -22.4
58 | CN(C)CCOCC1CN(C(=O)c2ccsc2)Cc2ccnn2C1 (stereo not given) | -10.3
59 | CCC(Nc1nc(C)nc2onc(C)c12)c1nc(C)c(C)s1 (stereo not given) | 70
60 | Cc1nc(C)n(CC2CCCN(CC(=O)Nc3nncs3)C2)n1 (stereo not given) | 12.4
61 | CC1CN(CC(=O)NCc2cccs2)CCN1c1nccs1 (stereo not given) | 36.1
62 | CNC(=O)[C@@H](c1ccccc1OC)N1CCC[C@H]1C(=O)NC1CC1 | 35.4
63 | O=S(=O)(c1cccc(F)c1)N1C[C@H]2CC[C@@H](C1)N(Cc1ccccc1)C2 | 63.6
64 | CC(C)(C)n1ncc2c1NC(=O)CC2c1ccc(C(=O)O)cc1 (stereo not given) | -12.2
65 | CC(C)c1ccc(CCC(=O)N(C)C2CCN(C)C2=O)cc1 (stereo not given) | 53.8
